{"source": "paper PMC7862700", "about": "“An all-to-all approach to the identification of sequence-specific readers for epigenetic DNA modifications on cytosine”", "test_in_all_cases": "DAPPL (digital affinity profiling via proximity ligation, sequencing); 10 mM Tris-HCl pH 7.5, 50 mM NaCl, 1 mM DTT, 4% glycerol, room temperature, 30 min; GST-TFs on glutathione beads, 16-mer random dsDNA library, 0.1% formaldehyde crosslink after washing; high values mean tight binding", "key": {"FEV": {"biological_target": "T1, FEV (Homo sapiens, UniProt Q99581 1-238)", "T1 sequence": "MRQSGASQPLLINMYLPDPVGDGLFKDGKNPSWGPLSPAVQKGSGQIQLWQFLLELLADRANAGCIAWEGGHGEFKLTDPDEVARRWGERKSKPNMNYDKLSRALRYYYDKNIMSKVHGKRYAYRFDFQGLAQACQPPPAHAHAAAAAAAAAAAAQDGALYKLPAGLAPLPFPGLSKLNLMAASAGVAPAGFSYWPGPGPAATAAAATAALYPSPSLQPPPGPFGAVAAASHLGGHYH", "conditions": "protein: recombinant; tags: N-terminal GST; dsDNA, one strand shown", "in_short": "(§1)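 Human transcription factors carrying a GST fusion were produced in yeast, bound to glutathione beads, tagged with DNA barcodes and pooled together with a tag-only sample. Each pool was held with 200 nmole of a random double-stranded 16-mer DNA library in Tris/NaCl/DTT/glycerol buffer for 30 min at room temperature, then washed, crosslinked in 0.1% formaldehyde, proximity-ligated with BsaI/T4 ligase (1 h, 37 °C), PCR-amplified and sequenced on an Illumina NextSeq500. Binding signal is the read frequency of each hexamer for a given factor divided by its frequency in the tag-only sample.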"}, "ETV5": {"biological_target": "ETV5 (Homo sapiens, UniProt P41161 1-510)", "sequence (P41161 whole entry)": "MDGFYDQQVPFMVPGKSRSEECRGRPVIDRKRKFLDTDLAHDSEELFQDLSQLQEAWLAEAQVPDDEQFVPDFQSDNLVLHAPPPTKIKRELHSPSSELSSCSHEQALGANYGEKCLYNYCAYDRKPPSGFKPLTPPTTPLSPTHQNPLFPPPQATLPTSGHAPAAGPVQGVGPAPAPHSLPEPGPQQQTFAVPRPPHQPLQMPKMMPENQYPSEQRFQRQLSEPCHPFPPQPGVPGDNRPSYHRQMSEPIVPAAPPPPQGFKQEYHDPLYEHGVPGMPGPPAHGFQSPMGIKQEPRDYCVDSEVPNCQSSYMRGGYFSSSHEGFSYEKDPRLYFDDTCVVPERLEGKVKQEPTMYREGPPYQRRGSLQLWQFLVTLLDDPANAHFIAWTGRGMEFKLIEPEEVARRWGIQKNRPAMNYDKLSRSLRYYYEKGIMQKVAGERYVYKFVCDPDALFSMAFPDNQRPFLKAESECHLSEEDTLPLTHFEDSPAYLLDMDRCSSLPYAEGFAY", "conditions": "protein: recombinant; tags: N-terminal GST; dsDNA, one strand shown", "in_short": "as §1"}, "HSF1": {"biological_target": "HSF1 (Homo sapiens, UniProt Q00613 1-529)", "sequence (Q00613 whole entry)": "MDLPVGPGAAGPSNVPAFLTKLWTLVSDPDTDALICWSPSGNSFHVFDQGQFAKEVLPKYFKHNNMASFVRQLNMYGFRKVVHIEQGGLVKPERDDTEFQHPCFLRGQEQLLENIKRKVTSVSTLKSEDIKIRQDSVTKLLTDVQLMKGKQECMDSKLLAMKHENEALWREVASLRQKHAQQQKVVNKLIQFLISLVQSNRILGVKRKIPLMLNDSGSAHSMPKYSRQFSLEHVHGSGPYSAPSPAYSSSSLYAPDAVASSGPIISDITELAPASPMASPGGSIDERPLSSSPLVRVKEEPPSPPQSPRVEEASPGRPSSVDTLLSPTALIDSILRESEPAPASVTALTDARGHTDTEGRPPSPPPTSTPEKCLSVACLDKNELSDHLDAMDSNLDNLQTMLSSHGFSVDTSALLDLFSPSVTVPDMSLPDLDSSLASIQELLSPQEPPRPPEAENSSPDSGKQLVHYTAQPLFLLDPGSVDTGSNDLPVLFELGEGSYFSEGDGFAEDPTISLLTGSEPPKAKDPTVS", "conditions": "protein: recombinant; tags: N-terminal GST; chain copies: 3; dsDNA, one strand shown", "in_short": "as §1"}, "SPIC": {"biological_target": "T2, SPIC (Homo sapiens, UniProt Q8N5J4 1-248)", "T2 sequence": "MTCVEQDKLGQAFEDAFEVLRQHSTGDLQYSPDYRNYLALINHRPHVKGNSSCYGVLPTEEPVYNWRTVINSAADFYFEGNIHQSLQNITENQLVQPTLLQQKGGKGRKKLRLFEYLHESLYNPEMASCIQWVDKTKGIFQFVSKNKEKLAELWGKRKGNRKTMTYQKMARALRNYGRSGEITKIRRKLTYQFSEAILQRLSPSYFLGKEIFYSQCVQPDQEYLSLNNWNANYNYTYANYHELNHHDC", "conditions": "protein: recombinant; tags: N-terminal GST; dsDNA, one strand shown", "in_short": "as §1"}, "ELF4": {"biological_target": "ELF4 (Homo sapiens, UniProt Q99607 1-663)", "sequence (Q99607 whole entry)": "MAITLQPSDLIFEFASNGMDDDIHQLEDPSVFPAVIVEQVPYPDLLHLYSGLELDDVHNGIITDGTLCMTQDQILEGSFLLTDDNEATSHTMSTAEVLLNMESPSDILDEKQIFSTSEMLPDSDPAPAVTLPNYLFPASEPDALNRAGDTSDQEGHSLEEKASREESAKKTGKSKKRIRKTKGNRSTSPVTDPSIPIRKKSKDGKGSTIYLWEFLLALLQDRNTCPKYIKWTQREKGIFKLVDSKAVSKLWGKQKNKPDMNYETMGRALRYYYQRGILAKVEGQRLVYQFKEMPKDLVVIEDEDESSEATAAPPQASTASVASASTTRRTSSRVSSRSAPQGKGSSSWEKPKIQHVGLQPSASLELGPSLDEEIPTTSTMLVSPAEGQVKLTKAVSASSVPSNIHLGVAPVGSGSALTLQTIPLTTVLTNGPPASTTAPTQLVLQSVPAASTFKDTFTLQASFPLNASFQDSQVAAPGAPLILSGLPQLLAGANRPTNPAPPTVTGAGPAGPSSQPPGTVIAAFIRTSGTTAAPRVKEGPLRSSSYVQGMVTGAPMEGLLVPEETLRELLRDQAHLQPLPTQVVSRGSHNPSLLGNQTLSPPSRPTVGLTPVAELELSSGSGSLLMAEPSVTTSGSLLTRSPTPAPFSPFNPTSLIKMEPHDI", "conditions": "protein: recombinant; tags: N-terminal GST; dsDNA, one strand shown", "in_short": "as §1"}, "ELK4": {"biological_target": "T3, ELK4 (Homo sapiens, UniProt P28324-2 1-405)", "T3 sequence": "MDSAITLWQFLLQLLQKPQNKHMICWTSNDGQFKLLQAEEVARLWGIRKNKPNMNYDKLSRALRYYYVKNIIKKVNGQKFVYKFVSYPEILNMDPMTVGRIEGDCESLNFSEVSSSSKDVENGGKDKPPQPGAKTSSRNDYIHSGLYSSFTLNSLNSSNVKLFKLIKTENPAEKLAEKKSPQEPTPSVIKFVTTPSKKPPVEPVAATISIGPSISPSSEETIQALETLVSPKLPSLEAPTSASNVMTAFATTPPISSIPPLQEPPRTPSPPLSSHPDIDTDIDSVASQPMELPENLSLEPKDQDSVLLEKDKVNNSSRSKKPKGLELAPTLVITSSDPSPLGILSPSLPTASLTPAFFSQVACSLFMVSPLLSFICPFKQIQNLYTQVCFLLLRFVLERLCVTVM", "conditions": "protein: recombinant; tags: N-terminal GST; dsDNA, one strand shown", "in_short": "as §1"}, "ETV2": {"biological_target": "T4, ETV2 (Homo sapiens, UniProt O00321 1-342)", "T4 sequence": "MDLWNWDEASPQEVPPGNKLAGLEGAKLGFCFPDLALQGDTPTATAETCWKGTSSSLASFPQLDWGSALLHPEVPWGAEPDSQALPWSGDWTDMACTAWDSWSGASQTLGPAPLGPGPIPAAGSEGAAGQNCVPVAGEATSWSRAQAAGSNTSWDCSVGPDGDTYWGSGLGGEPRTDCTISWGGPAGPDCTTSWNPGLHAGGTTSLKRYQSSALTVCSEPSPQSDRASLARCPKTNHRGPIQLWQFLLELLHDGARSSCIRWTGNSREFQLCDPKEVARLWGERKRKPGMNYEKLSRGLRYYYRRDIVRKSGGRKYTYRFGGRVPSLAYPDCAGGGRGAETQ", "conditions": "protein: recombinant; tags: N-terminal GST; dsDNA, one strand shown", "in_short": "as §1"}, "ELF3": {"biological_target": "T5, ELF3 (Homo sapiens, UniProt P78545 1-371)", "T5 sequence": "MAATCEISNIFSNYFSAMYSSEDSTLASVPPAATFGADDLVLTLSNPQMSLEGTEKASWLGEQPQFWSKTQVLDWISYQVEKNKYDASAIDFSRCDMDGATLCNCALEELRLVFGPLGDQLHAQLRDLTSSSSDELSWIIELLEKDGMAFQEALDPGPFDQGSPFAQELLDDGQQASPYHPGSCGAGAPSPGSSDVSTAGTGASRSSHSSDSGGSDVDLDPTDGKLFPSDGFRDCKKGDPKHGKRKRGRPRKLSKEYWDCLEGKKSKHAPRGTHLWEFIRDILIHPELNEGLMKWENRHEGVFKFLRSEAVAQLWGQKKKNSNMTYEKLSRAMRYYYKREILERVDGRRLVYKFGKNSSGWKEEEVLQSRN", "conditions": "protein: recombinant; tags: N-terminal GST; dsDNA, one strand shown", "in_short": "as §1"}, "CRX": {"biological_target": "CRX (Homo sapiens, UniProt O43186 1-299)", "sequence (O43186 whole entry)": "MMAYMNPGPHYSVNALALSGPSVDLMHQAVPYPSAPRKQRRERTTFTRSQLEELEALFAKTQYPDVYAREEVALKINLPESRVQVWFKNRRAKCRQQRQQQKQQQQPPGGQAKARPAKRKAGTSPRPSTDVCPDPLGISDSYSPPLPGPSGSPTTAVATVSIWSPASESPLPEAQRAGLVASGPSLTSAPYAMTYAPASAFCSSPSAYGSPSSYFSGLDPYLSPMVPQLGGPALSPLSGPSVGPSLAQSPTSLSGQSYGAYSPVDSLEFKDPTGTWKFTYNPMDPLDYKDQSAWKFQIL", "conditions": "protein: recombinant; tags: N-terminal GST; dsDNA, one strand shown", "in_short": "as §1"}, "ETV1": {"biological_target": "ETV1 (Homo sapiens, UniProt P50549 1-477)", "sequence (P50549 whole entry)": "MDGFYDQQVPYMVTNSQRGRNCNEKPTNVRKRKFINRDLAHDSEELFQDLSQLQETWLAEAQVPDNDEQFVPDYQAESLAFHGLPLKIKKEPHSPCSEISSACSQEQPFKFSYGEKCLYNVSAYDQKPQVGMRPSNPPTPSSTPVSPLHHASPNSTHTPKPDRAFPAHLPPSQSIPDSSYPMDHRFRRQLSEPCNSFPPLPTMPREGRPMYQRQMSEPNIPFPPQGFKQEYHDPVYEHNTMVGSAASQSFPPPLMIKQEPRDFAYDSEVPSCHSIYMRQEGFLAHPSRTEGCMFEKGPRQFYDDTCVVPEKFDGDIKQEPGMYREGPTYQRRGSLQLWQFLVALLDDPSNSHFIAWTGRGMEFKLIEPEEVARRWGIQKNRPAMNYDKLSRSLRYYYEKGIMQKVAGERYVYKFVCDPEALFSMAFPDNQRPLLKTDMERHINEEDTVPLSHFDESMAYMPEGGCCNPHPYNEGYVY", "conditions": "protein: recombinant; tags: N-terminal GST; dsDNA, one strand shown", "in_short": "as §1"}}}
{"sequence": "TCCCGC", "values": [{"measurement": "binding signal", "setting": "FEV", "result": "1.46 fold enrichment (6-mer frequency, TF over GST control)"}, {"measurement": "binding signal", "setting": "ETV5", "result": "1.41 fold enrichment (6-mer frequency, TF over GST control)"}, {"measurement": "binding signal", "setting": "HSF1", "result": "1.57 fold enrichment (6-mer frequency, TF over GST control)"}, {"measurement": "binding signal", "setting": "SPIC", "result": "1.46 fold enrichment (6-mer frequency, TF over GST control)"}, {"measurement": "binding signal", "setting": "ELF4", "result": "1.55 fold enrichment (6-mer frequency, TF over GST control)"}, {"measurement": "binding signal", "setting": "ELK4", "result": "1.26 fold enrichment (6-mer frequency, TF over GST control)"}, {"measurement": "binding signal", "setting": "ETV2", "result": "1.31 fold enrichment (6-mer frequency, TF over GST control)"}, {"measurement": "binding signal", "setting": "ELF3", "result": "1.36 fold enrichment (6-mer frequency, TF over GST control)"}, {"measurement": "binding signal", "setting": "CRX", "result": "1.42 fold enrichment (6-mer frequency, TF over GST control)"}, {"measurement": "binding signal", "setting": "ETV1", "result": "1.5 fold enrichment (6-mer frequency, TF over GST control)"}]}
